PubChem BioAssay (NCI)
The panel holds about 83,000 compounds, 20% with a hit somewhere; the sample as a whole holds those more often.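 The endpoint reported here, percent growth, reads 100 for growth as untreated, 0 for no net growth and -100 for all cells dead.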 Active and inactive are the calls of the source. Rule for the calls: active = growth percent below 10; inactive = the rest.

Tests used:
Test in all cases: NCI-60 one-dose screen, 48 h (100 = growth as untreated, 0 = no growth, -100 = all killed)
Conditions in all cases: 10 µM unless noted
T-47D breast = system: T-47D breast
BT-549 breast = system: BT-549 breast
MDA-MB-435 melanoma = system: MDA-MB-435 melanoma
SW-620 colon = system: SW-620 colon
MCF7 breast = system: MCF7 breast
HCT-116 colon = system: HCT-116 colon
HCC-2998 colon = system: HCC-2998 colon
KM12 colon = system: KM12 colon

Measured: growth

COc1ccc(-c2nc(SCC(C)C)nc(N/N=C\c3cccc([N+](=O)[O-])c3)c2C#N)cc1
inactive: T-47D breast 64% | BT-549 breast 64.1% | MDA-MB-435 melanoma 67.3% | SW-620 colon 56.9% | MCF7 breast 61.6% | HCT-116 colon 30.1% | HCC-2998 colon 80.3%

Nc1n[nH]c2cccc(C#Cc3cccc(NC(=O)c4cccc(OC(F)(F)F)c4)c3)c12
inactive: T-47D breast 33.6% | BT-549 breast 85% | MDA-MB-435 melanoma 41% | SW-620 colon 57.1% | MCF7 breast 58.8% | HCT-116 colon 21.7% | HCC-2998 colon 38% | KM12 colon 58%

Oc1ccccc1/C=N/Nc1nc(N/N=C/c2ccccc2O)nc(N2CCOCC2)n1
inactive: T-47D breast 46.1% | BT-549 breast 76.3% | MDA-MB-435 melanoma 58.9% | SW-620 colon 38.5% | MCF7 breast 40% | HCT-116 colon 19.2% | HCC-2998 colon 58.9% | KM12 colon 52.7%

Cc1ccc(/C=C/c2nn3c(-c4ccco4)nnc3s2)cc1
inactive: T-47D breast 92.9% | BT-549 breast 99.2% | MDA-MB-435 melanoma 97.1% | SW-620 colon 102% | MCF7 breast 89.5% | HCT-116 colon 112% | HCC-2998 colon 114% | KM12 colon 103%

C[C@@H]1C[C@H]2C(=O)OCC(NC(=O)[C@H](Cc3cc(F)cc(F)c3)NC(=O)Nc3ccc(Cl)cc3F)C(=O)N3CCC[C@H]3C(=O)N3CCCC[C@H]3C(=O)N[C@@H](C)C(=O)N2C1 (some centres not stated)
active: HCT-116 colon -6.65%
inactive: T-47D breast 28.8% | BT-549 breast 21.4% | MDA-MB-435 melanoma 19.9% | SW-620 colon 37.7% | MCF7 breast 12.6% | HCC-2998 colon 15.8% | KM12 colon 36.1%

C/C(=N\NC(=S)Nc1ccc(Br)cc1)c1cc2ccccc2oc1=O
active: BT-549 breast 8.5% | MCF7 breast 6.49% | KM12 colon 0.612%
inactive: T-47D breast 43.1% | MDA-MB-435 melanoma 11.4% | SW-620 colon 27.7% | HCT-116 colon 16.3% | HCC-2998 colon 29.8%

C/C(=C(/c1ccc(O)cc1)c1ccc(OCCN2CCCC2)cc1)c1ccc(Cl)cc1
active: SW-620 colon -57.1% | MCF7 breast 5.58%
inactive: T-47D breast 24.9% | BT-549 breast 89.6% | MDA-MB-435 melanoma 20% | HCT-116 colon 36.6% | HCC-2998 colon 17.2% | KM12 colon 46.5%

CN1C(=O)N(C)C2Nn3c(s/c(=C\c4ccccn4)c3=O)=NC21 (configuration not stated)
inactive: T-47D breast 102% | BT-549 breast 103% | MDA-MB-435 melanoma 99.2% | SW-620 colon 105% | MCF7 breast 89.3% | HCT-116 colon 100% | HCC-2998 colon 109% | KM12 colon 106%

CCc1ccc(NC(=O)N[C@@H](Cc2cccc(F)c2)C(=O)N[C@@H]2C(=O)N3CCC[C@H]3C(=O)N3CCCC[C@H]3C(=O)N[C@@H](C)C(=O)N3C[C@H](C)C[C@H]3C(=O)O[C@H]2C)c(F)c1
inactive: T-47D breast 29.6% | BT-549 breast 17.9% | MDA-MB-435 melanoma 19.2% | SW-620 colon 34.4% | MCF7 breast 15.2% | KM12 colon 33.6%
active: HCT-116 colon 3.62% | HCC-2998 colon 5.04%

O=C1c2c(c3c4cc(Br)ccc4[nH]c3c3ccc4ccccc4c23)C(=O)N1CCN1CCCCC1
inactive: T-47D breast 43.3% | BT-549 breast 91% | SW-620 colon 10.5%
active: MDA-MB-435 melanoma -41.8% | MCF7 breast -35.6% | HCT-116 colon -61.8% | HCC-2998 colon 2.69%

CCCC(=O)NC(c1cccnc1)c1cc(C(C)=O)c2cccnc2c1O (configuration not stated)
inactive: T-47D breast 41.7% | BT-549 breast 32.2% | MDA-MB-435 melanoma 34.5% | SW-620 colon 38% | MCF7 breast 18.8% | HCT-116 colon 25.5% | HCC-2998 colon 24.9% | KM12 colon 21.4%

O=C(CN1C(=O)CSC1=O)Nc1ccc(C(=O)/C=C/c2cc3ccccc3nc2Cl)cc1
inactive: T-47D breast 58.7% | BT-549 breast 66.1% | MDA-MB-435 melanoma 25.6% | SW-620 colon 95.6% | MCF7 breast 12.5% | HCC-2998 colon 82.1% | KM12 colon 62.2%
active: HCT-116 colon -45.5%

Cc1[nH]nc2ccc(-c3nc4cnc(N5CCN(C)CC5)cn4c3Nc3ccc(F)cc3Br)cc12
inactive: T-47D breast 38.9% | BT-549 breast 91.1% | MDA-MB-435 melanoma 30.7% | SW-620 colon 32.8% | MCF7 breast 15.5% | HCT-116 colon 11% | HCC-2998 colon 69.8% | KM12 colon 59.3%

Nc1nc(-c2cccc([N+](=O)[O-])c2)c(N=Nc2ccccc2Cl)s1
inactive: T-47D breast 57.9% | BT-549 breast 71.6% | MDA-MB-435 melanoma 89.5% | SW-620 colon 54.7% | MCF7 breast 66.6% | HCT-116 colon 32.6% | HCC-2998 colon 107% | KM12 colon 67.4%

O=C1c2c(c3c4cccnc4[nH]c3c3ccc4ccccc4c23)C(=O)N1CCN1CCOCC1
inactive: T-47D breast 65.5% | BT-549 breast 65.6% | MDA-MB-435 melanoma 67.7% | SW-620 colon 47.1% | MCF7 breast 15.9% | HCT-116 colon 58.1% | HCC-2998 colon 82%
